Test results from article PMC4552634, “A New Set of Chemical Starting Points with Plasmodium falciparum Transmission-Blocking Potential for Antimalarial Drug Discovery” (PLoS ONE, 2015).
The campaign covered roughly 13,000 compounds. About 3,200 (25%) showed an effect of 50% or more. The list shows a part of the results.

tested on: P. falciparum stage V gametocytes; design: BacTiter-Glo ATP luminescence viability of purified stage V gametocytes in 384-well plates, per cent inhibition versus DMSO; settings: 48 h, 5 µM; inhibitor

In order of rising “% Inhibition” value:
1. Cc1ccc2nc(C)cc(NC(=O)Nc3ccc(N(C)C)cc3)c2c1 [TCMDC-140108]  -84.19%
2. Cl.Oc1ccccc1Nc1nc(NCc2ccco2)c2ccccc2n1 [TCMDC-124544]  -81.25%
3. CC(C)(CNCc1ccc(F)c(F)c1)c1nc(-c2ccc(Cl)c(O)c2)c(-c2ccncc2)[nH]1 [TCMDC-140672]  -67.6%
4. COc1ccc(CNCC(C)(C)c2nc(-c3ccc(Cl)c(O)c3)c(-c3ccncc3)[nH]2)cc1 [TCMDC-140538]  -60.58%
5. c1ccc(Oc2ccc(Nc3ccnc4cc(-c5ccc(CNCCN6CCOCC6)o5)ccc34)cc2)nc1 [TCMDC-138423]  -53.28%
6. CC(C)(CNCc1ccc(Cl)cc1)c1nc(-c2ccc(Cl)c(O)c2)c(-c2ccncc2)[nH]1 [TCMDC-140548]  -50.17%
7. COc1ccc2nccc([C@@H](O)CN3CCC(NC(=O)c4cccc(C(=O)c5ccccc5)c4)CC3)c2c1 [TCMDC-141283]  -43.58%
8. COc1ccc(Nc2nc(N/N=C/c3ccc(O)cc3)nc(Nc3ccc([N+](=O)[O-])cc3)n2)cc1 [TCMDC-124127]  -40.32%
9. CCC(C)NCc1c(O)ccc2c(CNC(C)CC)c(O)ccc12 (stereo not drawn) [TCMDC-137585]  -26.38%
10. Cc1cc(NCCCN2CCCC2=O)n2c(nc3ccccc32)c1C#N [TCMDC-124485]  -25.7%
11. CC1c2cccc(O)c2CCN1CCc1ccc(Cl)c(Cl)c1 (stereo not drawn) [TCMDC-138976]  -24.59%
12. CC1(C)N=C(N)NC(Nc2ccc(F)c(F)c2)=N1 [TCMDC-123533]  -23.61%
13. CS(=O)(=O)CCNCc1ccc(-c2cc3c(Nc4ccc(OCc5cccc(F)c5)c(Cl)c4)ncnc3s2)[nH]1 [TCMDC-135511]  -19.72%
14. O=C(Nc1ccc2nc3n(c(=O)c2c1)CCCCC3)C(=O)N1CCN(c2ccc(F)cc2)CC1 [TCMDC-125293]  -18.55%
15. O=C(Nc1ccc(-c2nc3ccccc3[nH]2)cc1)c1ccc(Cl)s1 [TCMDC-123725]  -15.63%
16. N#Cc1ccc2c(c1)CCN(CCC1CCC(NC(=O)/C=C/c3ccc(Cl)c(Cl)c3)CC1)CC2 (stereo not drawn) [TCMDC-139792]  -12.21%
17. O=C(Nc1cccc(-c2ccc(-c3nc4ccccc4[nH]3)cc2)c1)c1csnn1 [TCMDC-136901]  -10.17%
18. O=C(Cc1ccc(Cl)cc1)Nc1cc(Cl)ccc1Cn1cnc(N2CCNCC2)cc1=O [TCMDC-134317]  -8.964%
19. COc1ccc2nccc([C@@H](O)CN3CCC(NC(=O)c4cc5c(F)cc(F)cc5[nH]4)CC3)c2c1 [TCMDC-140781]  -8.295%
20. CCS(=O)(=O)N1CCN(c2nc(-c3ccccc3)nc(COC)c2Cc2ccccc2F)CC1 [TCMDC-124784]  -1.025%
21. c1ccc(Oc2ccc(Nc3ccnc4cc(-c5ccc(CN6CCCCC6)o5)ccc34)cc2)nc1 [TCMDC-138422]  -0.3034%
22. Cc1cc(NC2CCCC2)nc(Nc2ccccc2C)n1 [TCMDC-133473]  -0.2818%
23. Cc1nc(NCc2ccccc2)cc(Nc2cc(NCc3ccccc3)nc(C)n2)n1 [TCMDC-137298]  0.4033%
24. O=c1cc(NCCCN(Cc2cc3c(Cl)cc(Cl)cc3[nH]2)Cc2cc3c(Cl)cc(Cl)cc3[nH]2)[nH]c2ccccc12 [TCMDC-139849]  1.838%
25. O=C(NC1CCN(Cc2ccc3c(c2)OCCO3)CC1)c1ccc(-c2cccc(Cl)c2)s1 [TCMDC-134338]  2.147%
26. Cc1nnc(-c2ccc3ccccc3c2)c2cn(-c3cccc([N+](=O)[O-])c3)nc12 [TCMDC-138592]  4.043%
27. O=C(NCc1cccc(F)c1)Nc1ccc(-c2cccc(-c3nc4ccccc4[nH]3)c2)cc1 [TCMDC-133297]  6.044%
28. Cc1c(C(=O)N2CCCC(C(F)(F)F)C2)sc2cccc(F)c12 (stereo not drawn) [TCMDC-124598]  6.461%
29. O=C(NC1CCCCC1)N(CCCn1ccnc1)Cc1csc(-c2ccc(CNCc3ccccc3)cc2)n1 [TCMDC-141645]  7.097%
30. CC(=O)c1cccc(S(=O)(=O)NCCCNc2nc3cc(C)cc(C)c3cc2C#N)c1 [TCMDC-123734]  8.065%
31. COc1ccc(C2CC(=O)C3=C(C2)NC(C)=C(C(=O)OC2CCCC2)C3c2cccc(O)c2)cc1 (stereo not drawn) [TCMDC-125631]  10.18%
32. c1ccc(Oc2ccc(Nc3ccnc4cc(-c5ccc(CN6CCOCC6)o5)ccc34)cc2)nc1 [TCMDC-138424]  11.61%
33. COc1ccccc1N=C1SC(=Cc2cn(CC(=O)N3CCCc4ccccc43)c3ccccc23)C(=O)N1C1CCCCC1 [TCMDC-124809]  13.24%
34. O=C(Nc1cccc(-c2cc(-c3c(Cl)cccc3Cl)no2)c1)c1cnc2ccccc2c1 [TCMDC-136759]  13.25%
35. CC(C)C(=O)Nc1c(F)cc(F)cc1CCc1ccc(O)cc1 [TCMDC-137532]  15.35%
36. Cc1ccc(O)c(Nc2c3c(c(C#N)c4nc5ccccc5n24)CCC3)c1 [TCMDC-124227]  16.2%
37. CN1CCC(NCc2cccc(-c3ccc(S(=O)(=O)NCCc4ccccn4)c(F)c3)c2)CC1 [TCMDC-132220]  17%
38. O=C(Nc1cccc(Cl)c1)N(CCCn1ccnc1)Cc1csc(-c2ccc(CNCc3ccccc3)cc2)n1 [TCMDC-141796]  19.94%
39. CC(C)(CNCc1ccc(C(F)(F)F)cc1)c1nc(-c2ccc(Cl)c(O)c2)c(-c2ccncc2)[nH]1 [TCMDC-140689]  22.22%
40. CC(C)(CNCc1cccc(Oc2ccccc2)c1)c1nc(-c2ccc(Cl)c(O)c2)c(-c2ccnc(N)n2)[nH]1 [TCMDC-141167]  23.98%
41. Cc1ccc(O)cc1Nc1ccnc2cc(-c3ccc(CN4CCCCC4)o3)ccc12 [TCMDC-138384]  25.1%
42. CC(=O)N(C)C1CCN(Cc2cccc(-c3ccc(-c4nc5cc(F)ccc5[nH]4)cc3)c2)C1.O=C(O)C(F)(F)F (stereo not drawn) [TCMDC-133894]  26.71%
43. COc1ccc(Nc2nc(NCc3ccco3)c3ccccc3n2)cc1.Cl [TCMDC-124562]  32.58%
44. CCC(C)NCCC(c1ccccc1)c1ccccc1O (stereo not drawn) [TCMDC-125727]  32.82%
45. CN1CCN(Cc2ccc(-c3cc4nccc(Nc5ccc(Oc6ccccc6)cc5)c4cc3Cl)o2)CC1 [TCMDC-138463]  37.01%
46. CC(C)(CNCc1ccc(C(F)(F)F)cc1)c1nc(-c2ccc(Cl)c(O)c2)c(-c2ccnc(N)n2)[nH]1 [TCMDC-141162]  38.42%
47. O=[N+]([O-])c1cccc(C=NNc2nc(Nc3ccccc3)nc(Nc3ccccc3)n2)c1 [TCMDC-125797]  40.05%
48. CCCN(Cc1ccc(OCC)cc1)Cc1cc(=O)c2cc(Cl)ccc2[nH]1 [TCMDC-124740]  40.3%
49. CN(C)CCNC(=O)[C@H](CC1CCCCC1)NC(=O)c1ccc(O)c(-c2ccc(Cl)c(Cl)c2)c1 [TCMDC-140865]  44.5%
50. COc1ccc2ncc(C#N)c(CCN3C[C@H](CNCc4ccccc4)[C@H](O)C3)c2n1 [TCMDC-136369]  48.08%
51. COc1ccc(CNC2CCN(C)CC2)cc1-c1ccc(S(=O)(=O)NCCc2ccccn2)cc1 [TCMDC-132246]  50.8%
52. CCCN(Cc1ccc(C)cc1)Cc1cc(=O)c2cc(Cl)ccc2[nH]1 [TCMDC-124741]  52.71%
53. CN1CCN(Cc2ccc(-c3ccc4c(Nc5ccc(Oc6ccccc6)cc5)ccnc4c3)o2)CC1 [TCMDC-138402]  53.53%
54. CC(C)(CNCc1cccc(Oc2cccc(C(F)(F)F)c2)c1)c1nc(-c2ccc(Cl)c(O)c2)c(-c2ccnc(N)n2)[nH]1 [TCMDC-141166]  55.63%
55. COc1cc(/C=N/Nc2nc(Nc3ccccc3)nc(Nc3ccccc3)n2)ccc1OCc1ccccc1[N+](=O)[O-] [TCMDC-125793]  59.87%
56. CCC(C)NCC(O)(c1ccc(Cl)cc1)c1ccc(Cl)cc1 (stereo not drawn) [TCMDC-123502]  68.55%
57. CN(C)CCCOc1ccc(CNCC(C)(C)c2nc(-c3ccc(Cl)c(O)c3)c(-c3ccncc3)[nH]2)cc1 [TCMDC-140650]  71.95%
58. CCCCNc1c(CC)c(C)c(C#N)c2nc3ccccc3n12 [TCMDC-125729]  72.07%
59. COc1ccc(CNC2CCN(C)CC2)cc1-c1ccc(S(=O)(=O)NCCc2ccccn2)c(C)c1 [TCMDC-132271]  72.47%
60. CN1CCN(Cc2ccc(-c3ccc4c(Nc5ccc(Oc6ccccn6)cc5)ccnc4c3)o2)CC1 [TCMDC-138420]  73.84%
61. Cc1c(CCC#N)c(NCc2ccccc2)n2c(nc3ccccc32)c1C#N [TCMDC-123759]  74.35%
62. CCc1c(C)c(C#N)c2nc3ccccc3n2c1NCc1ccco1 [TCMDC-124079]  78.38%
63. CC(C)(CNCc1ccc(Cl)c(Cl)c1)c1nc(-c2ccc(Cl)c(O)c2)c(-c2ccncc2)[nH]1 [TCMDC-140688]  78.8%
64. O=C(NC1CC1c1ccccc1)N(CCCn1ccnc1)Cc1csc(-c2ccc(CNCc3ccccc3)cc2)n1 (stereo not drawn) [TCMDC-141644]  86.73%
65. c1ccc(Oc2ccc(Nc3ccnc4cc(-c5ccc(CN6CCNCC6)o5)ccc34)cc2)nc1 [TCMDC-138421]  97.92%
66. COc1ccc(CNC2CCN(C)CC2)cc1-c1ccc(S(=O)(=O)NCCc2ccccn2)c(F)c1 [TCMDC-132264]  102.9%
